SMILES strings stand for the structures. This is part of a sample that, as a whole, favours compounds with a hit. Of some 83,000 tested, about 20% had one in any assay.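 Results are percent growth after 48 hours of single-concentration exposure. 100 means growth as in untreated cells, lower positive values show inhibition; negative values down to -100 show cell death.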 A number with no mark means an inactive call. Activity calls are given as the source filed them. How the source made its calls: active means growth percent below 10; inactive means the rest.

Holding throughout (test): NCI-60 one-dose screen, 48 h (100 = growth as untreated, 0 = no growth, -100 = all killed)
Common to all, as to details: 10 µM unless noted

Assay [1] has as its system HCT-15 colon.
Assay [2] deals with HT29 colon.
Assay [3] has as its system SNB-75 CNS.
The test system of assay [4] is SNB-19 CNS.
Assay [5] has as its system U251 CNS.
Assay [6] concerns PC-3 prostate.
Assay [7] deals with SK-MEL-5 melanoma.
In assay [8] the test system is UACC-62 melanoma.
The test system of assay [9] is LOX IMVI melanoma.
In assay [10] the test system is SK-MEL-28 melanoma.
For assay [11], the system named is SK-MEL-2 melanoma.
Assay [12] concerns EKVX NSCLC.
Assay [13] concerns SN12C renal.
Assay [14] concerns UO-31 renal.
For assay [15], the system named is TK-10 renal.
Assay [16] has as its system ACHN renal.
Assay [17] has as its system CAKI-1 renal.
Assay [18] relates to A498 renal.
Assay [19] relates to CCRF-CEM leukemia.
Assay [20] concerns MOLT-4 leukemia.

As for `Cc1ccc(-c2csc3nc(C)c(CCCl)c(=O)n23)cc1`, the growth in assay [1] was 98.5%; in [2], 105%; in [3] it was 74.7%; in assay [4] it was 100%; in [5], 106%; in assay [6], 83.5%. The growth was 89.7% in assay [7]; 88.2% in assay [8]; 89.1% in [9]; 113% in assay [10]; 94.5% in assay [11]; 76.8% in assay [12]. Besides, the growth in assay [13] was 101%; in assay [14] it was 70.4%; in assay [15], 113%; in assay [16], 99%; in assay [17] it was 88%; in [18], 104%. The growth in assay [19] was 104%; in [20] it was 85.6%.

As for `COc1cc(-c2csc(NC(=O)c3cc(C(F)(F)F)cc(C(F)(F)F)c3)n2)cc(OC)c1OC`, the growth was 15.6% in assay [1]; 21.3% in assay [2]; 52.5% in assay [3]; 29.9% in assay [4]; 21% in assay [5]; 10.6% in assay [6]. For the same compound, the growth in assay [7] was -30.1% (active); in assay [8], 3.9% (active); in [9] it was 26.5%; in [10], 40.8%; in [11], 21.5%; in assay [12], 9.17% (active). Besides, the growth is 25.3% in [13]; 21.3% in assay [14]; 33% in [15]; 36.1% in [16]; 43.2% in assay [17]; 11.1% in assay [18]. The growth in assay [19] is 29.3%; in assay [20], 20.5%.

`CCn1cc(C2NC(=O)c3cc(F)ccc3N2)c2cccc(Cl)c21` (stereo not given): the growth in assay [1] was 9.89% (active); in assay [2] it was 3.35% (active); in [3] it was -24.9% (active); in assay [4], 34.3%; in [5], -14.2% (active); in assay [6] it was 22.3%. The growth in assay [7] is 19.3%; in assay [8] it was 28.2%; in [9] it was 16.5%; in assay [10], 58.2%; in assay [11], 17.5%; in [12], 37.6%. Also, the growth in assay [13] was 29.8%; in [14], 42.6%; in [15], 50.4%; in assay [16], 33.5%; in assay [17], 34%; in assay [18], -11.4% (active). Also, the growth in assay [19] was 5.2% (active); in assay [20], 10.8%.

For `O=S(=O)(NCCCNc1cc(-c2cn(-c3ccccc3)nc2-c2cccc(O)c2)ccn1)c1cccc2ccccc12`, the growth was 1.39% (active) in assay [1]; -9.29% (active) in assay [2]; 28.1% in assay [3]; 64.2% in assay [4]; 35.2% in [5]; 18.5% in assay [6]. Also, the growth in assay [7] is 14.2%; in assay [8] it was 34.5%; in assay [9] it was 10.3%; in assay [10], 4.71% (active); in assay [11], 62.4%; in assay [12], 37.5%. Besides, the growth was 51.4% in assay [13]; 20.6% in [14]; 66.3% in [15]; 29.8% in assay [16]; 28.7% in assay [17]; 43.6% in assay [18]. In addition, the values for the growth in assay [19] and in assay [20] were 26% and 13.6%, respectively.

As for `CCOC(=O)/C=C\C(=O)NC(N)=O`, the growth in assay [1] is 99.9%; in assay [2], 104%; in assay [3], 99.3%; in [4] it was 106%; in [5], 94%; in [6] it was 83.5%. For the same compound, the growth in assay [7] was 105%; in assay [8], 99.3%; in [9], 91.8%; in assay [10], 118%; in [11] it was 101%; in assay [12] it was 98.8%. The growth in assay [13] is 103%; in assay [14], 90.8%; in [15], 97.8%; in assay [16], 112%; in assay [17], 96%; in assay [18] it was 107%. For the same compound, the growth in assay [19] is 93.9%; in [20], 86.5%.

Take `CCN(CC)CCCNc1nc(C)cc(Nc2ccc3nc(C)cc(N)c3c2)n1`: the growth in assay [1] is 105%; in [2], 92.5%; in [3] it was 90.9%; in assay [4], 108%; in assay [5], 100%; in assay [6], 76%. The growth in assay [7] was 112%; in assay [8], 117%; in assay [9] it was 95.6%; in assay [10], 111%; in [11] it was 36.1%; in assay [12], 96.2%. Also, the growth in assay [13] was 94.7%; in assay [14], 89.7%; in [15] it was 88%; in assay [16], 101%; in assay [17] it was 95.6%; in assay [18], 125%. For the same compound, the results for the growth in assay [19] and in assay [20] were 99.4% and 112%, respectively.

Values taken from PubChem BioAssay (NCI).
